# Laboratory results reported in PubChem BioAssay.
# Active and inactive are the calls of the source.
# Experiments:
# [1] = small molecules captured by biotinylated probe aFSTL3 – biochemical, small-molecule microarray, fluorescence 635/667, stem cell growth factor project, primary screen (AID 1064); details: higher = more signal;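 note: measures binding of the biotinylated anti-FSTL3 antibody to printed compounds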
# [2] = binders from COS7 lysate, DM2A8 probe, primary screen, torsin A project, cell lysate, small-molecule microarray, fluorescence 635/667 (AID 1065); details: higher = more signal, COS7 lysate expressing mutant human TOR1A
# [3] = small molecules captured by biotinylated probe aFGF2 – biochemical, small-molecule microarray, fluorescence 635/667, stem cell growth factor project, primary screen (AID 1067); details: higher = more signal;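 note: measures binding of biotinylated aFGF2 protein to printed compounds on slides; z-score merges feature fluorescence and signal-to-noise across triplicate slides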
# [4] = small molecules captured by biotinylated probe aFGF10 – biochemical, small-molecule microarray, fluorescence 635/667, stem cell growth factor project, primary screen (AID 1071); details: higher = more signal;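 note: score merges 667 nm spot intensity and signal to noise from triplicate slides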
# [5] = target: Neurogenic locus notch homolog protein 2 (Homo sapiens) (UniProt Q04721); experiment: small molecules binding Notch2 protein – biochemical, small-molecule microarray, 635 nm fluorescence, stem cell growth factors, primary screen (AID 1073); details: higher = more signal
# [6] = target: Pro-neuregulin-1, membrane-bound isoform (Homo sapiens) (UniProt Q02297); experiment: small molecules binding neuregulin-1 protein – biochemical, small-molecule microarray, fluorescence 635/667, psychiatric disease protein project, primary screen (AID 1075); details: NRG1 binding, 635 nm fluorescence, higher = more signal;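 note: score combines 667 nm spot fluorescence with signal to noise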
# [7] = tested on: Neuregulin-1 EGF-like domain; experiment: small molecules binding NRG1 EGF domain – biochemical, small-molecule microarray, 635 nm fluorescence, primary screen (AID 1081); details: higher = more signal;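 note: binding of the protein to compounds printed on small-molecule microarray slides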
# [8] = FRG1 expression reporter modulators in myotubes – cell-based, C2C12 myotubes, firefly/Renilla luciferase, luminescence, FRG1 inhibition for FSHD, primary screen (AID 1084); details: FRG1 promoter luciferase, higher = more signal, called active from +8 up or from −8 down
# [9] = small molecules captured by biotinylated probe aFST – biochemical, small-molecule microarray, fluorescence 635/667, stem cell growth factor project, primary screen (AID 1086); details: higher = more signal;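 note: score merges 667 nm fluorescence with signal-to-noise of each printed compound spot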
# [10] = binders of probe aHhip on microarray, primary screen, stem cell growth factor project, biochemical, small-molecule microarray, fluorescence 635/667 (AID 1087); details: higher = more signal;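 note: score merges spot fluorescence at 667nm with spot signal to noise ratio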
# Pro-neuregulin-1, membrane-bound isoform (Homo sapiens), sequence (Q02297 whole entry, looked up, the tested form may be a part, canonical isoform): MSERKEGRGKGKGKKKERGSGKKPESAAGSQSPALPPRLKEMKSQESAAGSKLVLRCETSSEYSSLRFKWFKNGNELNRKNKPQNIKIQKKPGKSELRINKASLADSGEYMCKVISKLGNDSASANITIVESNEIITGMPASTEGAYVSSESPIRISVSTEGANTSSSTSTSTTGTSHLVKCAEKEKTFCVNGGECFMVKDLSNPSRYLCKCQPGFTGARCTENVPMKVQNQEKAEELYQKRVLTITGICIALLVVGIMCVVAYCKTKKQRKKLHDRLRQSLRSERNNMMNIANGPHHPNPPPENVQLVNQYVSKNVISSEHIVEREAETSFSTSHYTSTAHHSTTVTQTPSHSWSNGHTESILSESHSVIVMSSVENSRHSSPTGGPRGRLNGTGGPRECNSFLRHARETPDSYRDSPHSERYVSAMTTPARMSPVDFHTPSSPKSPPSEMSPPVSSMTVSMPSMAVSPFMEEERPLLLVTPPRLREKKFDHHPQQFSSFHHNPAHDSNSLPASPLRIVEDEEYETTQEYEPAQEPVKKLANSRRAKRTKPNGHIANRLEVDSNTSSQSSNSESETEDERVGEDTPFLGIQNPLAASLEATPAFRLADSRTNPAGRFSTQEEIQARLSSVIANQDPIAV
# Neurogenic locus notch homolog protein 2 (Homo sapiens), sequence (Q04721 whole entry, looked up, canonical isoform): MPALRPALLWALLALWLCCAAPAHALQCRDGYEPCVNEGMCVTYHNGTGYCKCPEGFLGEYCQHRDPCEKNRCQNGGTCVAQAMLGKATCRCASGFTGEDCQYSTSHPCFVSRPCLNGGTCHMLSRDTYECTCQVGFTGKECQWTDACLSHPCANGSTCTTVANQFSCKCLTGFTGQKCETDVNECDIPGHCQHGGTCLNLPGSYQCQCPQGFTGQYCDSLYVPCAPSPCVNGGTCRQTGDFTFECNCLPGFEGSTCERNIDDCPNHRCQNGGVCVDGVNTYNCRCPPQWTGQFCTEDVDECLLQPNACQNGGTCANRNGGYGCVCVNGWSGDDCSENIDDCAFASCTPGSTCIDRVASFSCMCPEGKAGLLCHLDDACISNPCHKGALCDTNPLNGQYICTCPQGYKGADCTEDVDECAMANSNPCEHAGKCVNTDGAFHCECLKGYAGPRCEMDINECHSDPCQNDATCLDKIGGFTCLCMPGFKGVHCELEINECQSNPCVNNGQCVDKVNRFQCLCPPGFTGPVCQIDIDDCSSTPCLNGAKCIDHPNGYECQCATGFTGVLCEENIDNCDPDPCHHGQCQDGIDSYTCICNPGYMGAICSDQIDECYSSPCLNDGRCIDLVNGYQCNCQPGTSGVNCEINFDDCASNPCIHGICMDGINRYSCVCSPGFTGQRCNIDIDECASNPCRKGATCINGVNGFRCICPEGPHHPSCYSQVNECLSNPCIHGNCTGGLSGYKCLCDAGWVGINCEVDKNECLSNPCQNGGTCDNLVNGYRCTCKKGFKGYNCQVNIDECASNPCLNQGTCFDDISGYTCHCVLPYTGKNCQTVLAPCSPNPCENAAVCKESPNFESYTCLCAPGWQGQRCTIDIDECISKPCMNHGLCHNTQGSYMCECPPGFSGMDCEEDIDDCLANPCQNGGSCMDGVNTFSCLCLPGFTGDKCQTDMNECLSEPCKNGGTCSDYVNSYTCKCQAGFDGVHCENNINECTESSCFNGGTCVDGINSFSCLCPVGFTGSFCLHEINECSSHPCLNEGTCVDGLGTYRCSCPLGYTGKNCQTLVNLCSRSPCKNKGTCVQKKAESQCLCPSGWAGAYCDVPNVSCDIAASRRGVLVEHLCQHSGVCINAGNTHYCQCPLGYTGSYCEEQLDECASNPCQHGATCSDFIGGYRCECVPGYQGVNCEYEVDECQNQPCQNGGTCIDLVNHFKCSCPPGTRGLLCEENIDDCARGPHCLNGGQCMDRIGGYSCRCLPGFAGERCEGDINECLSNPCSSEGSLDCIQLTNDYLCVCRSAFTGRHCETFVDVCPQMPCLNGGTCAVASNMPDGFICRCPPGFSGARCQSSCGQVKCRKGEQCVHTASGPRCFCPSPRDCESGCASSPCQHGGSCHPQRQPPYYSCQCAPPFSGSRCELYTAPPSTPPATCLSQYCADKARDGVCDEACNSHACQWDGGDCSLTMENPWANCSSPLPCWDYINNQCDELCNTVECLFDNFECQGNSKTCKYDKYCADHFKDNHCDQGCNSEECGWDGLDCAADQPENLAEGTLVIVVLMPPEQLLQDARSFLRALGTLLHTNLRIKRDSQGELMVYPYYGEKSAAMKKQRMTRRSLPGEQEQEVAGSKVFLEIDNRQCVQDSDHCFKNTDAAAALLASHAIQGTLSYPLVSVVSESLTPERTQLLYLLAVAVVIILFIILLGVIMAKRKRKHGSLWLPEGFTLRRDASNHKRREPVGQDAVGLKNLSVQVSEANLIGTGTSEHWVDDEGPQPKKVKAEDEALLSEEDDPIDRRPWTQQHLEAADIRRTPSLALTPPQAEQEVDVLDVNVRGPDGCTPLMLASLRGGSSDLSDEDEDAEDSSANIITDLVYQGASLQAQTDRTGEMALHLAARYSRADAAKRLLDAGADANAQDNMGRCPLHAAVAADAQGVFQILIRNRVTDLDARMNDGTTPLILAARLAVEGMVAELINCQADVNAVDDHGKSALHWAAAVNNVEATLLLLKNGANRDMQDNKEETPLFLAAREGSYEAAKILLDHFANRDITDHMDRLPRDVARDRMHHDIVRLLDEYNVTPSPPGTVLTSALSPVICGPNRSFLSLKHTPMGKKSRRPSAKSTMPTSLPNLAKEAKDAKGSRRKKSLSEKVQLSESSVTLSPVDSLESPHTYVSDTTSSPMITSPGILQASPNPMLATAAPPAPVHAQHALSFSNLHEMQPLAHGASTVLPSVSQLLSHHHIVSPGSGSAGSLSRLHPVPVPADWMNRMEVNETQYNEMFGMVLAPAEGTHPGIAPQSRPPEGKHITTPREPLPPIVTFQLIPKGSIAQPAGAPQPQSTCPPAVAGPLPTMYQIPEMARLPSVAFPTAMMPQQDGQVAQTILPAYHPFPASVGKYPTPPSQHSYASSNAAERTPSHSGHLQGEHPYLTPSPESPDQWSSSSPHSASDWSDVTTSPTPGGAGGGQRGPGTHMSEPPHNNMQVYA
SMILES,composite z-score [1],composite z-score [2],composite z-score [3],composite z-score [4],composite z-score [5],composite z-score [6],composite z-score [7],z-score [8],composite z-score [9],composite z-score [10]
CO[C@H]1O[C@H](CO)[C@@H](OC(=O)Nc2ccc(C(F)(F)F)cc2)[C@H](OC(=O)Nc2ccccc2-c2ccccc2)[C@@H]1OC(=O)Nc1ccccc1-c1ccccc1,0.433,1.65,-0.0262,0.94,1.56,1.77,1.29,-0.228 (inactive),1.32,-0.146
O=C1C2C=CC(C(O)c3cccs3)N(Nc3ccccc3)C2C(=O)N1c1ccccc1 (stereo not given),0.629,-0.0855,-0.0459,0.0873,0.878,0.97,0.964,-1.49 (inactive),0.35,-0.0237
COc1ccc(C#Cc2ccc3c(c2)[C@]2(C(=O)N3)[C@H](c3ccc(OCCO)cc3)N3[C@H](c4ccccc4)[C@H](c4ccccc4)OC(=O)[C@H]3[C@@H]2C(=O)O)cc1,-0.302,0.478,0.0296,1.12,1.34,0.343,1.25,0.373 (inactive),0.29,-0.0454
COCCCNC(=O)[C@@H]1c2ccccc2C(=O)N(Cc2cc(C(F)(F)F)cc(C(F)(F)F)c2)[C@H]1c1ccc(CO)cc1,-0.468,0.668,-0.182,-0.568,-0.0254,0.686,0.887,0.309 (inactive),1.49,-0.34
COc1cccc(C[C@H]2C[C@@H](CO[Si](C(C)C)(C(C)C)C(C)C)N3C(=O)[C@@]4(C(C)=O)O[C@@]23[C@@H]2C(=O)N(C)C(=O)[C@@H]24)c1,-0.43,0.199,-0.0697,0.933,1.16,1.01,0.93,-1.14 (inactive),0.307,0.113
O=C1O[C@@H](c2ccccc2)[C@@H](c2ccccc2)N2[C@@H](c3ccc(O)cc3)[C@]3(C(=O)Nc4ccc(C#CC5=CCCCC5)cc43)[C@@H](C(=O)N3CCCCCCC3)[C@H]12,2.95,0.905,0.347,0.294,0.861,0.705,1.3,-1.38 (inactive),2.44,0.271
[N-]=[N+]=NCc1ccccc1C[C@]1(C(=O)N2CCCCC2)N=C(c2ccc(OCCCO)cc2)O[C@H]1c1ccccc1,0.393,0.449,-0.0165,0.39,1.07,0.618,0.849,-4.27 (inactive),0.485,0.0722
CCCC[C@@H](O)C1=C(COC)Cn2c(=O)n(-c3ccccc3)c(=O)n2[C@H]1CO,-0.306,-0.191,-0.226,0.13,-0.167,-0.43,-0.336,-1.12 (inactive),-0.292,-0.236
COCCOC(=O)N1C(=O)[C@@]2(c3cc(C#CCCO)ccc31)[C@H](c1ccccc1OCCO)N1[C@H](c3ccccc3)[C@H](c3ccccc3)OC(=O)[C@H]1[C@@H]2C(=O)N1CCc2cc(OC)c(OC)cc2C1,0.071,0.827,0.022,1.04,1.04,1.21,1.17,-1.4 (inactive),0.505,0.0373
COCCOC(=O)N1C(=O)[C@@]2(c3cc(C#CCNC(N)=O)ccc31)[C@H](C(=O)NC[C@H](O)c1ccccc1)[C@H]1C(=O)O[C@H](c3ccccc3)[C@H](c3ccccc3)N1[C@@H]2c1ccc(OCCO)cc1,0.102,0.249,0.0198,0.656,0.431,0.634,0.877,0.769 (inactive),0.538,-0.0994
Cc1c(NC(=O)/C(C#N)=C/c2ccc(Cl)cc2)c(=O)n(-c2ccccc2)n1C,-0.268,-0.113,-0.0909,0.589,0.746,0.942,1.2,-0.131 (inactive),0.52,0.0623
C=CC(CO)NC(=O)OCC1c2ccccc2-c2ccccc21 (stereo not given),-0.165,0.96,-0.178,0.282,0.342,0.147,0.256,-0.113 (inactive),0.0613,-0.217
